Measurements published in PubChem BioAssay.
Calls of active or inactive are those of the source.

Experiments:
[1] = test system: PRMT1 (protein arginine N-methyltransferase 1); test: PRMT1 binders on small-molecule microarrays, primary screen, biochemical, small-molecule microarray, 635 nm fluorescence (AID 1088); conditions: small-molecule microarray binding, higher = more signal;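 note: binding of Prmt1 protein to compounds spotted on small-molecule microarray slides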
[2] = yeast growth modulation, basal conditions, primary screen, YJM789 clinical isolate, OD600, 24 h (AID 1089);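 note: growth of clinical yeast isolate S. cerevisiae YJM 789 seeded 1000 cells per well; test concentration not given here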; conditions: S. cerevisiae YJM789 growth, higher = more signal, called active from +8 up or from −8 down
[3] = fission yeast growth modulation, primary screen, strain 972, OD600, 24 h, no modulator (AID 1090);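 note: basal condition with compound alone and no growth modifier present; test concentration not given here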; conditions: S. pombe 972 growth, higher = more signal, called active from +8 up or from −8 down
[4] = S. cerevisiae growth modulation with rapamycin, primary screen, strain BY4716, OD600, 96 h (AID 1091); conditions: higher = more signal, called active from +8 up or from −8 down; note: test concentration not given here
[5] = target: Torsin-1A-interacting protein 2 (Homo sapiens) (UniProt Q8NFQ8); test: LULL1 binders on small-molecule microarray, primary screen, cell lysate, human LULL1 lysate, 635/667 nm fluorescence (AID 1092); conditions: hLULL1 lysate binding, 635 nm fluorescence, higher = more signal;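 note: probe is lysate of COS7 cells overexpressing human LULL1; score merges per-feature 667 nm fluorescence with signal-to-noise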
Sequence of Torsin-1A-interacting protein 2 (Homo sapiens) (Q8NFQ8 whole entry, looked up): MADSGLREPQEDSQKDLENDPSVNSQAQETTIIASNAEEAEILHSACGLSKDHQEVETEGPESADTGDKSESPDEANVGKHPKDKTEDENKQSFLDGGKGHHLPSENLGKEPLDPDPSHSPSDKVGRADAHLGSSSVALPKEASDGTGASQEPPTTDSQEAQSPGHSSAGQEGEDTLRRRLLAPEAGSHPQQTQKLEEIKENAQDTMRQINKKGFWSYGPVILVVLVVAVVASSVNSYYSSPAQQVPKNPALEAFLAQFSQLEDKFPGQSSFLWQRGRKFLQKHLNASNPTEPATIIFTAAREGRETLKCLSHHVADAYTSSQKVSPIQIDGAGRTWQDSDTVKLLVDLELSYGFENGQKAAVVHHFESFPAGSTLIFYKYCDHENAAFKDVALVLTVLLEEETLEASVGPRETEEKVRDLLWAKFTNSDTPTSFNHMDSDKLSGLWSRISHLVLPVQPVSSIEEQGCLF

[6] = E. coli growth modulation, two-sided OD650, primary screen, E. coli filamentation project, strain DRC41, 24 h (AID 1093); conditions: OD650, 24 h, higher = more signal, called active from +8 up or from −8 down;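 note: MC1000 strain lacking acrAB efflux and sulA so SOS filamentation is blocked; test concentration not given here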
[7] = small-molecule microarray binders of probe aLefty2, primary screen, biochemical, biotinylated probe, 635/667 nm fluorescence (AID 1094); conditions: higher = more signal;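 note: score merges spot fluorescence near 667 nm with spot signal-to-noise ratio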
[8] = test system: Noggin (protein binding on small-molecule microarray); test: Noggin binders on small-molecule microarray, primary screen, biochemical, 635/667 nm fluorescence (AID 1095); conditions: 635 nm fluorescence, higher = more signal;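 note: score merges 667 nm feature fluorescence with signal to noise over triplicate slides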
[9] = target: Neurogenic locus notch homolog protein 3 (Homo sapiens) (UniProt Q9UM47); test: NOTCH3 binders on small-molecule microarray, primary screen, biochemical, 635/667 nm fluorescence (AID 1096); conditions: NOTCH3 binding, 635 nm fluorescence, higher = more signal
Sequence of Neurogenic locus notch homolog protein 3 (Homo sapiens) (Q9UM47 whole entry, looked up): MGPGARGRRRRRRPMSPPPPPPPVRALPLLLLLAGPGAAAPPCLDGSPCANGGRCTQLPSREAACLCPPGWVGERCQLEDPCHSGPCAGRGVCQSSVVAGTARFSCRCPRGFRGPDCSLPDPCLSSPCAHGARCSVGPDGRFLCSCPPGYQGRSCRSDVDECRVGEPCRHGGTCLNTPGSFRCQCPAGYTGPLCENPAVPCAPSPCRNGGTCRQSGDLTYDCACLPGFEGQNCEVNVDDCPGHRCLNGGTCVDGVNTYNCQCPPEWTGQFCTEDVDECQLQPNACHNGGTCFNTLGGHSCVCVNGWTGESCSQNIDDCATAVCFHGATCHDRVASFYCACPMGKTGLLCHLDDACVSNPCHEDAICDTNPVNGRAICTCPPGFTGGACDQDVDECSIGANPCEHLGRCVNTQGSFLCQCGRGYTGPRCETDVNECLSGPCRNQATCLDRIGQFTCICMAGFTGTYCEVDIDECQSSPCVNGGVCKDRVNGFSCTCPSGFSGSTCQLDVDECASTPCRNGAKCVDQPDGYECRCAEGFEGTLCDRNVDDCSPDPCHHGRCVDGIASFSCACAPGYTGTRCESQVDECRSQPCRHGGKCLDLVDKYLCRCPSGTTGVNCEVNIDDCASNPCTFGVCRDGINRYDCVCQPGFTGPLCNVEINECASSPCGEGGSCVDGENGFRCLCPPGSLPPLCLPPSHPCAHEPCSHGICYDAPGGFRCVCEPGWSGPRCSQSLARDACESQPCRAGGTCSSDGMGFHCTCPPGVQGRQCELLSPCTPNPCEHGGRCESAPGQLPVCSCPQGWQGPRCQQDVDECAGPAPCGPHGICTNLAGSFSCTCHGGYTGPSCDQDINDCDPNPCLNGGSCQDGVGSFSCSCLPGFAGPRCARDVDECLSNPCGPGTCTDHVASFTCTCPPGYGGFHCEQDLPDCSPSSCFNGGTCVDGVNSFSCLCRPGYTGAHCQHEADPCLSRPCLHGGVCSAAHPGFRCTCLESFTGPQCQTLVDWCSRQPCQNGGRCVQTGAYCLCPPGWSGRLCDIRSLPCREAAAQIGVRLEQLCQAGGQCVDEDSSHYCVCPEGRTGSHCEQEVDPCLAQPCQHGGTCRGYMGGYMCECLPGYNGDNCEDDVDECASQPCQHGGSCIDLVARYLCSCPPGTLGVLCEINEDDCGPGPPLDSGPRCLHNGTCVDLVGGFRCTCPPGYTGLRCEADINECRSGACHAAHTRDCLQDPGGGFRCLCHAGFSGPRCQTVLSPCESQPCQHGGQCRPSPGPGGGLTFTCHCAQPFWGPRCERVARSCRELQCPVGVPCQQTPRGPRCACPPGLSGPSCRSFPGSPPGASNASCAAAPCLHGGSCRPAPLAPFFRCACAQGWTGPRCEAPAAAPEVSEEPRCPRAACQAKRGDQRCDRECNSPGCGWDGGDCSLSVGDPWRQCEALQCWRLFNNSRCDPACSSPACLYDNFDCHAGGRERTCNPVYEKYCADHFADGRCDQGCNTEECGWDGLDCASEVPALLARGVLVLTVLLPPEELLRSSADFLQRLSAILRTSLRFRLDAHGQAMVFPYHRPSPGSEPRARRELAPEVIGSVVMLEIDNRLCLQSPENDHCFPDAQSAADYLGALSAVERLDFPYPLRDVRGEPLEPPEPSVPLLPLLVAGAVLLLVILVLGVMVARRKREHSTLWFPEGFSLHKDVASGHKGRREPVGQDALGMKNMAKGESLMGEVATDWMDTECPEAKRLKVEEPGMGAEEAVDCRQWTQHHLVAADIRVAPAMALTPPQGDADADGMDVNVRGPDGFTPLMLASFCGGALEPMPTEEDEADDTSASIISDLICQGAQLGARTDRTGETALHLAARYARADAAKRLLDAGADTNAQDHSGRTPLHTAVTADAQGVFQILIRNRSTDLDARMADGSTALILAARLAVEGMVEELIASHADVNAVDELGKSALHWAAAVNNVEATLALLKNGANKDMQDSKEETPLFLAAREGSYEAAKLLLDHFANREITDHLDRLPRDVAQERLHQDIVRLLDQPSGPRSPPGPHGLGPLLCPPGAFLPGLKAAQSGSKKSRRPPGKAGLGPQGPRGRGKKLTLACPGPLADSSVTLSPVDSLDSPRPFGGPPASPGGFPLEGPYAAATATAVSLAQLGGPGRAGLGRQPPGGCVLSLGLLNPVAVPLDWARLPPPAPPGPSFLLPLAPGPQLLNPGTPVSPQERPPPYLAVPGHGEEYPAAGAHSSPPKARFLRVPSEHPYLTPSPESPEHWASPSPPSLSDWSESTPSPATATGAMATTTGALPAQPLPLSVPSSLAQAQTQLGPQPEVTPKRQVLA

[10] = small-molecule microarray binders of probe aEGFR, primary screen, biochemical, biotinylated probe, 635/667 nm fluorescence (AID 1097); conditions: higher = more signal;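 note: probe is a biotinylated anti-EGFR antibody binding compounds printed on slides; score combines fluorescence near 667 nm and signal to noise of each spot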
[11] = test system: Plasmodium falciparum Sir2 (PF13_0152, Sir2A); test: pfSir2 binders on small-molecule microarrays, primary screen, biochemical, small-molecule microarray, 635 nm fluorescence (AID 1098); conditions: small-molecule microarray binding, fluorescence 635 nm; higher = more signal;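 note: score merges spot fluorescence intensity with its signal-to-noise ratio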
[12] = small-molecule microarray binders of probe aDKK1, primary screen, biochemical, biotinylated probe, 635/667 nm fluorescence (AID 1099); conditions: higher = more signal;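 note: score merges 667nm spot fluorescence with signal to noise across triplicate slides; reference of the scale not given here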
[13] = small-molecule microarray binders of probe aCHRDL2, primary screen, biochemical, biotinylated probe, 635/667 nm fluorescence (AID 1100); conditions: higher = more signal
[14] = splicing luciferase reporter signal modulators, primary screen, spliceosome inhibition project, cell-based, HEK293, splice +/- reporter (AID 1101); conditions: luminescence, 24 h, higher = more signal, called active from +8 up or from −8 down;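 note: HEK293 cells carrying a splicing-competent luciferase reporter gene; test concentration not given here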
[15] = target: Fibroblast growth factor 10 (Homo sapiens) (UniProt O15520); test: FGF10 binders on small-molecule microarrays, primary screen, biochemical, small-molecule microarray, 635 nm fluorescence (AID 1102); conditions: FGF10 binding, fluorescence 635 nm, higher = more signal
Sequence of Fibroblast growth factor 10 (Homo sapiens) (O15520 whole entry, looked up): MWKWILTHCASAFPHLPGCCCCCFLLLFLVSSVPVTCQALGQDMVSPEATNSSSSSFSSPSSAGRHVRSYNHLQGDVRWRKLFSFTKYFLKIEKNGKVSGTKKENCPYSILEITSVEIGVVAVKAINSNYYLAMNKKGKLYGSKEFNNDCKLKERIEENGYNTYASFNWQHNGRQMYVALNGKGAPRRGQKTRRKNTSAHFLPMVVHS

[16] = test system: glycogen synthase kinase-3 (GSK3A per assay name; protocol says GSK3B); test: GSK3 binders on small-molecule microarrays, primary screen, biochemical, small-molecule microarray, 635 nm fluorescence, GSK3A (AID 1103); conditions: small-molecule microarray binding, fluorescence 635 nm; higher = more signal; note: the record names both GSK3A and GSK3B
[17] = target: Epidermal growth factor receptor (Homo sapiens) (UniProt P00533); test: EGFR binders on small-molecule microarrays, primary screen, biochemical, small-molecule microarray, 635 nm fluorescence (AID 1104); conditions: EGFR binding, higher = more signal;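 note: score merges 667 nm emission intensity with spot signal to noise over triplicate slides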
Sequence of Epidermal growth factor receptor (Homo sapiens) (P00533 whole entry, looked up): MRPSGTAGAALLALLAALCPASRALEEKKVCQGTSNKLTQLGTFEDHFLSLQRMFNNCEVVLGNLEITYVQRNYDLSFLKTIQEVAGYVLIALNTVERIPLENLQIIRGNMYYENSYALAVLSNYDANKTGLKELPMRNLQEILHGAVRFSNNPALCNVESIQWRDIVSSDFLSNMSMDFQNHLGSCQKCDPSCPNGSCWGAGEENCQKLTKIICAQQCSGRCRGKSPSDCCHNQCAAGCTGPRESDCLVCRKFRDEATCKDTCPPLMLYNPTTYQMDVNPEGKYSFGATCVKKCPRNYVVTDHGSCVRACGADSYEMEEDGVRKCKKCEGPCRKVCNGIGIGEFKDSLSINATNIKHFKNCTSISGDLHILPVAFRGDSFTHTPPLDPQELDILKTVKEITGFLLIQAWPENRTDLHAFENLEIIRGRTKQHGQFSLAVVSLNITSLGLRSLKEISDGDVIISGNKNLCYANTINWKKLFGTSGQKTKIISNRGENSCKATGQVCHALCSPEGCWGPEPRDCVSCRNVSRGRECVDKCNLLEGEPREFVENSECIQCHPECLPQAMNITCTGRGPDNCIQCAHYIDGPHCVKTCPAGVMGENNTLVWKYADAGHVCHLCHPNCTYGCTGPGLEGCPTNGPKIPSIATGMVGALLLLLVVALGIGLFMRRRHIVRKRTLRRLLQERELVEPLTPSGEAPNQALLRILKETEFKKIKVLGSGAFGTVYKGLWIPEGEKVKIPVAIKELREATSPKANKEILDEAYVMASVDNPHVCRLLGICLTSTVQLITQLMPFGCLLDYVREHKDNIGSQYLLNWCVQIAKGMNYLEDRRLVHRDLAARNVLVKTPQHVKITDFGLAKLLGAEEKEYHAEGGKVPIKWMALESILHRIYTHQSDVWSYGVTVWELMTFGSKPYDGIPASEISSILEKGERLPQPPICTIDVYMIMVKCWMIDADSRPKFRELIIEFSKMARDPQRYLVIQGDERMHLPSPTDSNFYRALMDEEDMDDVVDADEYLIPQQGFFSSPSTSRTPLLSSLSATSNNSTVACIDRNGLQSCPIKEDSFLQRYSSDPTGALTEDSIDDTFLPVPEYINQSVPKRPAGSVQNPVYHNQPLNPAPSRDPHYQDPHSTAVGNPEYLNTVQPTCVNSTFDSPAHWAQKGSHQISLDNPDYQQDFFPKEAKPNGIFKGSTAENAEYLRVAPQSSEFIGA

[18] = target: Follistatin-related protein 3 (Homo sapiens) (UniProt O95633); test: FSTL3 binders on small-molecule microarrays, primary screen, biochemical, small-molecule microarray, 635 nm fluorescence (AID 1105); conditions: FSTL3 binding, higher = more signal;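 note: score merges emission near 667 nm and signal to noise per printed spot across three slides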
Sequence of Follistatin-related protein 3 (Homo sapiens) (O95633 whole entry, looked up): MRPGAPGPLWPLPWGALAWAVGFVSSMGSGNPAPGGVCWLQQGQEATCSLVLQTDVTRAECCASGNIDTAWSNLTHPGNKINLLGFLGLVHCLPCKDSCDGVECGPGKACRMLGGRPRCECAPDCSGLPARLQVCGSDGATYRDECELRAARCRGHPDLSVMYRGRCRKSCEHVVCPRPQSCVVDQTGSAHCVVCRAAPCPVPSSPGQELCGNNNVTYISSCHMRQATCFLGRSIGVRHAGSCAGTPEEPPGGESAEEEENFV

[19] = target: Dickkopf-related protein 1 (Homo sapiens) (UniProt O94907); test: DKK1 binders on small-molecule microarrays, primary screen, biochemical, small-molecule microarray, 635 nm fluorescence scan (AID 1106); conditions: DKK1 binding, higher = more signal;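 note: score merges emission near 667 nm with signal to noise over three replicate slides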
Sequence of Dickkopf-related protein 1 (Homo sapiens) (O94907 whole entry, looked up): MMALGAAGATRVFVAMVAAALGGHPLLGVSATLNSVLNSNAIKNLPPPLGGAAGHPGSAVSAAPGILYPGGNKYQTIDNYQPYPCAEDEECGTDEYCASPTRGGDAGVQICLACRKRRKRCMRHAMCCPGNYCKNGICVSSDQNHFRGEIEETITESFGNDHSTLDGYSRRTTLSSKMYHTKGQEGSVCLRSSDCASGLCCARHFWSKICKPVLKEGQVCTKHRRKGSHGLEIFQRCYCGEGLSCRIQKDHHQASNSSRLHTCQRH

[20] = test system: Inhibin beta A chain (activin A); test: INHBA (activin A) binders on microarrays, primary screen, biochemical, small-molecule microarray, 635 nm fluorescence scan (AID 1107); conditions: small-molecule microarray binding, higher = more signal;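 note: mouse activin A protein probed at 4.33 µg/mL on printed slides; score merges bound-protein fluorescence near 667 nm with spot signal-to-noise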

Row | SMILES | composite z-score [1] | z-score [2] | z-score [3] | z-score [4] | composite z-score [5] | z-score [6] | composite z-score [7] | composite z-score [8] | composite z-score [9] | composite z-score [10] | composite z-score [11] | composite z-score [12] | composite z-score [13] | z-score [14] | composite z-score [15] | composite z-score [16] | composite z-score [17] | composite z-score [18] | composite z-score [19] | composite z-score [20]
1 | CN(C)CCCC[C@@H]1NC(=O)[C@@H]2C[C@H](C(=O)NCCCCCCN)[C@H](c3ccc(O)cc3)N2C1=O | 1.18 | 0.377 (inactive) | -2.04 (inactive) | 0.638 (inactive) | 2.52 | -0.47 (inactive) | 0.892 | 0.855 | 0.526 | 0.678 | 0.812 | 1.46 | 0.848 | -0.0228 (inactive) | 0.987 | 1 | 0.734 | 0.849 | 1.05 | 1.41
2 | C=CCC(OC(C)=O)[C@@H]1[C@@H](N(Cc2cc3ccccc3o2)C(=O)c2ccc(-c3ccccc3)cc2)c2cc(OCCCO)ccc2N1C(=O)Cc1ccc2ccccc2c1 (stereo not given in full) | -0.598 | 1.06 (inactive) | 0.263 (inactive) | 1.49 (inactive) | 0.898 | 0.0672 (inactive) | -0.166 | -0.125 | -0.376 | -0.166 | -0.366 | -0.172 | 0.351 | 0.121 (inactive) | -0.0752 | -0.418 | -0.227 | -0.187 | -0.251 | 1.2
3 | O=C(NCC(O)CO)[C@@]1(Cc2ccccc2)COC(c2ccc(OCCCO)cc2)=N1 (stereo not given in full) | -0.546 | 0.0965 (inactive) | -0.92 (inactive) | -0.639 (inactive) | 1.1 | 0.869 (inactive) | -0.0809 | -0.891 | -1.18 | 0.132 | -0.509 | 0.549 | 0.536 | 0.138 (inactive) | -0.309 | -0.546 | -0.198 | -1.21 | -0.92 | 0.656
4 | [N-]=[N+]=Nc1ccccc1[C@H]1OC(c2ccc(OCCCO)cc2)=N[C@@]1(CCS(=O)(=O)c1ccccc1)C(=O)N1CCOCC1 | 1.55 | 1.17 (inactive) | 0.403 (inactive) | 4.39 (inactive) | 3.1 | 1.1 (inactive) | 0.766 | 0.245 | 1.09 | 0.561 | 1.5 | 1.8 | 1.46 | -0.829 (inactive) | 1.26 | 1.16 | 0.211 | 0.924 | -0.169 | 0.891
5 | CN(C)CCCC[C@@H]1NC(=O)[C@H]2C[C@@H](C(=O)NCCCCCNC(=O)CS)[C@@H](c3ccc(O)cc3)N2C1=O | -0.97 | 0.428 (inactive) | -0.578 (inactive) | -0.52 (inactive) | 0.134 | 0.702 (inactive) | 0.0601 | -0.673 | -0.0464 | -0.167 | 0.133 | 0.0417 | 0.308 | 1.1 (inactive) | -1.2 | -0.53 | -0.483 | -1.39 | -0.653 | 0.0182
